Data on 109 molecules can be found in PubChem BioAssay AID488922 (Johns Hopkins Ion Channel Center, 2010).

Structures are written as SMILES. Hit rate of the full screen: of about 310,000 compounds, about 3,800 (1.2%) were called active.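 How the source made its calls: active means ratio B-score over 3 SD below the library mean, with starting fluorescence within 5 SD of its mean; inactive means the rest, inconclusive results apart.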 The list comes from a sample in which actives are over-represented; it also holds similar structures and randomly drawn compounds.

Potassium channel subfamily K member 9 (Homo sapiens), sequence (Q9NPC2 whole entry, looked up): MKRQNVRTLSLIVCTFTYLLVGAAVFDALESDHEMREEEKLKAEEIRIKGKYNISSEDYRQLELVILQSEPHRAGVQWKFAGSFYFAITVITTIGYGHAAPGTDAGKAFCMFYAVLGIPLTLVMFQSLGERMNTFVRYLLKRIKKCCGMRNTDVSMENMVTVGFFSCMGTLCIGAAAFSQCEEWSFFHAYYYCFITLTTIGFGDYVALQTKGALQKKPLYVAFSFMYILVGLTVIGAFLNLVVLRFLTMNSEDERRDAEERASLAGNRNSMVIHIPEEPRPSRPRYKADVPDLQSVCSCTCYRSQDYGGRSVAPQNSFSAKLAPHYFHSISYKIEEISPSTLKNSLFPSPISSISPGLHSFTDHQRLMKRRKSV

The assay concerns the target Potassium channel subfamily K member 9 (Homo sapiens) (UniProt Q9NPC2). As to the kind of experiment: blockers of human TASK-3 (KCNK9) channel – HEK293 cells, thallium flux, primary screen (AID 488922).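 On B-score: negative B-score means less thallium flux so channel inhibition.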 As to conditions: HEK293 KCNK9, FluxOR thallium flux fluorescence, at 10 µM; active compounds read low.
Take `Cc1cccc2cc(CN(Cc3ccc4c(c3)OCO4)Cc3nnnn3C3CCCC3)c(=O)[nH]c12`: the B-score result was “inactive”.

Take `CN(C)c1ccc(CNC(=O)CN2C(=O)COc3ccc(S(=O)(=O)N4CCCC4)cc32)cc1`: the B-score result was “inactive”.

`CN(C)C(=O)c1ccc2c(c1)C1C3CCC(C3)C1C(c1ccccc1)N2` (centres undefined): the B-score result is “inactive”.

As to `CCOC(=O)Cc1csc(SCC(=O)NC(C)C23CC4CC(CC(C4)C2)C3)n1` (centres undefined), the B-score result was “inactive”.

Regarding `CCCN1C(=O)C(Cc2nc3ccccc3c(=O)n2-c2ccccc2)c2cc(C)ccc21` (centres undefined), the B-score was -9.54 (active).

Turning to `COC(=O)Cc1ccc(N(Cc2ccccc2F)S(=O)(=O)c2ccc(Br)cc2)cc1`, the B-score was -6.88 (active).

Consider `Cc1c(C(=O)Nc2ccccn2)oc2ccc(Br)cc12`, for which the B-score was -9.33 (active).

With `CC(C)(C)NC(=O)COC(=O)c1cc(Br)ccc1Cl`, the B-score result is “inactive”.

Take `CC(C)(C)Oc1ncc(Br)c(OC(C)(C)C)n1`: the B-score entry was “inactive”.

Take `CCC(C)(C)n1nnnc1C(c1ccc(OC)c(OC)c1)N1CCN(C(=O)c2ccco2)CC1` (centres undefined): the B-score entry was “inactive”.

In the case of `O=C(Cc1ccccc1)NCc1ccc(F)cc1`, the B-score entry is “inactive”.

Regarding `Cn1ccs/c1=N\S(=O)(=O)c1ccc(C(C)(C)C)cc1`, the B-score result is “inactive”.

Regarding `COc1ccc(-c2csc3ncnc(N4CCN(S(=O)(=O)c5cccc(F)c5)CC4)c23)cc1`, the B-score entry was “inactive”.

As for `O=C(COc1ccc2ccccc2c1)N1CCN(C(=O)c2cccs2)CC1`, the B-score entry is “inactive”.

For the molecule `Cc1nc2ccccc2nc1N/N=C/c1ccc(O)cc1O`, the B-score result was “inactive”.

`CCCNC(=O)CSc1nc(Cc2ccccc2)nc2ccccc12`: the B-score was -7.59 (active).

Regarding `C(=N\Nc1ccc2ccccc2n1)/c1ccc2c(c1)OCO2`, the B-score is -6.68 (active).

As for `O=C(Nc1cccc(CCc2ccccn2)c1)c1ccc(Cl)cc1`, the B-score entry is “inactive”.

For `O=C(Nc1ccccc1[N+](=O)[O-])C1C(c2ccccc2)=C1c1ccccc1`, the B-score is -8.24 (active).

Take `COc1cc(Cl)c(C)cc1NC(=O)CSc1nnc(-c2ccco2)n1CC(C)C`: the B-score is -10 (active).

Consider `CCOc1ccc2c(c1)C(c1ccc(C)cc1)=NNC(c1ccc(C)cc1)=N2`, for which the B-score entry is “inactive”.

As to `CC(C)CCNC(=O)CN(C(=O)Cn1nnc(-c2ccc(F)cc2)n1)C1CCCC1`, the B-score entry is “inactive”.

Regarding `CC(C)CC(=O)Nc1ccc(Cc2ccncc2)cc1`, the B-score entry is “inactive”.

Take `COc1cc(NC(=S)NCc2ccc(S(N)(=O)=O)cc2)cc(OC)c1`: the B-score entry is “inactive”.

Take `COc1ccc(-c2n[nH]c(C)c2-c2ccccc2OC)c(O)c1`: the B-score result is “inactive”.

For `CCn1c(SCC(=O)Nc2cc(C)c(Cl)cc2OC)nnc1-c1ccco1`, the B-score entry was “inactive”.

Take `Cc1ccc(NC(=O)CC2C(=O)N(Cc3ccccc3)C(=S)N2NC(=O)c2cccc(F)c2)c(C)c1` (centres undefined): the B-score entry was “inactive”.

On to `COc1ccc(S(=O)(=O)N2CCN(C(=O)N(C)C)C2C)cc1` (centres undefined), for which the B-score result is “inactive”.

Take `C/C(=N\NC(=O)CCn1nc(C)cc1C)C(C)(C)C`: the B-score result was “inactive”.

On to `O=C(NC(=S)Nc1ccc2oc(=O)ccc2c1)c1ccc(-c2cccc(Cl)c2Cl)o1`, for which the B-score entry is “inactive”.

Take `Cc1ccc2oc(C(=O)N3CCN(C)C[C@@H]3C(C)C)c(C)c2c1`: the B-score result was “inactive”.

As for `C[C@H](NC(=O)C1CC(=O)N(c2ccc3c(c2)OCO3)C1)C(=O)NCc1ccco1` (some centres undefined), the B-score entry was “inactive”.

Consider `Cc1cc(=O)[nH]c(N/N=C/c2c(C)nn(-c3ccccc3Cl)c2Cl)n1`, for which the B-score was -6.92 (active).

Consider `CC(c1ccccc1)n1c(NCCCn2ccnc2)nc2c1c(=O)[nH]c(=O)n2C` (centres undefined), for which the B-score entry was “inactive”.

Consider `O=C(Nc1ccc2c(c1)OCCO2)c1ccoc1`, for which the B-score result is “inactive”.

Take `Cc1sc2nc(CSCC(=O)NC3CCCCC3)[nH]c(=O)c2c1C`: the B-score entry was “inactive”.

For the molecule `CN1C2CCC1/C(=C\c1ccccc1Cl)C(=O)/C2=C\c1ccccc1Cl`, the B-score is -8.6 (active).

`CCOCCCNC(=O)Cc1cc(=O)[nH]c(=O)[nH]1`: the B-score entry was “inactive”.

Regarding `COCCNC(=S)N(Cc1cccnc1)Cc1ccc(OC)c(OC)c1`, the B-score entry is “inactive”.

With `CC1(C)CC(=O)c2c(n(S(=O)(=O)c3ccccc3)c3ccc(NS(=O)(=O)c4ccccc4)cc23)C1`, the B-score result is “inactive”.

Regarding `CC(C)(C)SCCSC1=CC(=O)CC(c2ccccc2)C1` (centres undefined), the B-score result is “inactive”.

Consider `Cc1cc(C)cc(NC(=O)C2CCCN(S(=O)(=O)c3ccc4[nH]c(=O)ccc4c3)C2)c1` (centres undefined), for which the B-score result was “inactive”.

Consider `NC(=O)c1c(NC(=O)c2ccccc2)sc2c1CCCC2`, for which the B-score entry is “inactive”.

Take `C=CCSc1nc(Cc2ccc(Cl)cc2)nc2ccccc12`: the B-score entry was “inactive”.

With `CCN(C(=O)COc1ccc(C(=O)c2ccccc2)cc1)c1ccccc1`, the B-score is -8.43 (active).

Turning to `Cc1cc(C)cc(OCC(=O)O/N=C(\N)Cc2ccc([N+](=O)[O-])cc2)c1`, the B-score entry is “inactive”.

On to `CCOc1ccc(C2c3[nH]c4ccccc4c3CCN2Cc2cccn2-c2ncccn2)cc1` (centres undefined), for which the B-score was -9.89 (active).

In the case of `CCOc1ccc(NC(=O)CN(C)C(=O)COc2cccc(CC)c2)cc1OCC`, the B-score entry was “inactive”.

On to `Cc1ccc(C)c(OCCC(=O)OCC(=O)c2ccc3c(c2)NC(=O)CO3)c1`, for which the B-score entry is “inactive”.

For `Cc1onc(-c2ccc(Cl)cc2)c1-c1ccnn1S(=O)(=O)c1ccc(Cl)cc1`, the B-score is -12.4 (active).

Consider `Cc1nn(Cc2ccccc2Cl)c(C)c1NC(=O)Cn1nc([N+](=O)[O-])c(Cl)c1C`, for which the B-score entry is “inactive”.

On to `CCCCCCCCC(=O)NCCOc1ccccc1`, for which the B-score entry is “inactive”.

Consider `COc1ccc(NCCc2ccccn2)cc1`, for which the B-score entry is “inactive”.

For the molecule `CC(C)(C)n1nnnc1C(c1ccc2ncccc2c1)N1CCSCC1` (centres undefined), the B-score entry was “inactive”.

For the molecule `CC1CC(C)CN(S(=O)(=O)c2cccc3nonc23)C1` (centres undefined), the B-score result is “inactive”.

As for `Cc1cccc2cc(CN(Cc3nnnn3Cc3ccccc3)C3CCCC3)c(=O)[nH]c12`, the B-score is -11.5 (active).

As for `Cc1ccc(-c2cc(C(=O)N/N=C/C=C/c3ccco3)c3ccccc3n2)cc1C`, the B-score result was “inactive”.

With `CN(CC(=O)Nc1cccc(F)c1)C(=O)C1=COCCO1`, the B-score result is “inactive”.

For the molecule `CC(C)C(=O)Nc1cccc(NC(=S)NC(=O)C(c2ccccc2)c2ccccc2)c1`, the B-score was -14.9 (active).

In the case of `O=C1CCCC(O)=C1N=Nc1ccc2ncsc2c1`, the B-score result was “inactive”.

Turning to `CCOc1ccc2[nH]c(=O)c(CN(Cc3nnnn3CCc3ccccc3)CC3CCCO3)cc2c1` (centres undefined), the B-score is -9.63 (active).

For the molecule `Cc1ccc(S(=O)(=O)N2CCN(CC(=O)N/N=C/c3ccc(Br)s3)CC2)cc1`, the B-score result was “inactive”.

Regarding `CCC(c1nnnn1Cc1ccco1)N(Cc1cc2cc(OC)ccc2[nH]c1=O)C1CCCCC1` (centres undefined), the B-score result is “inactive”.

For `O=C(O)/C=C/C(=O)NNc1ccc([N+](=O)[O-])cc1`, the B-score entry is “inactive”.

On to `CSc1cccc(NC(=S)N(C(C)C)C(C)c2ccccn2)c1` (centres undefined), for which the B-score is -17.5 (active).

On to `Cc1noc(C)c1C(=O)Nc1ccccn1`, for which the B-score entry was “inactive”.

With `CCC/C=C(\CCC)C(NC(=O)Cc1ccccc1)c1ccc(C(=O)OC)cc1` (centres undefined), the B-score was -13.9 (active).

With `COc1cc(C(O)c2nc3ccccc3n2C)cc(OC)c1OC` (centres undefined), the B-score result was “inactive”.

Turning to `COC(=O)c1c(NC(=O)C(=O)N2CCCCC2)sc2c1CC(C)(C)OC2`, the B-score result was “inactive”.

Regarding `N#C/C=C/N1CCN(Cc2ccc3c(c2)OCO3)CC1`, the B-score result was “inactive”.

Turning to `OC(COCCC12CC3CC(CC(C3)C1)C2)CN1CCCCC1` (centres undefined), the B-score result is “inactive”.

On to `Cc1ccc(NC(=O)c2cc([N+](=O)[O-])ccc2Cl)c(O)c1`, for which the B-score is -10.2 (active).

Regarding `Cc1c(/C=N\NC(=O)c2cc3ccccc3o2)c2ccccc2n1C`, the B-score is -6.85 (active).

In the case of `CC(=O)N(C1=C(Cl)C(=O)c2ccccc2C1=O)c1ccc(C(=O)O)cc1`, the B-score was -6.74 (active).

Regarding `COc1ccc(C2Nc3ccccc3C(=O)N2c2ccc(Cl)cc2)cc1Cn1cc([N+](=O)[O-])cn1` (centres undefined), the B-score was -7.96 (active).

With `O=C(/C=C/Sc1ncn[nH]1)c1ccc(Cl)cc1`, the B-score entry was “inactive”.

As to `C=C1CCN([C@H](C(=O)NCc2cc(OC)c(OC)c(OC)c2)C(C)C)S(=O)(=O)c2ccccc21`, the B-score result is “inactive”.

Turning to `O=C(/C=C/c1cccs1)c1cc(Cl)ccc1OC(=O)N1CCOCC1`, the B-score entry is “inactive”.

As for `Cc1c(NC(=O)c2cc(-c3ccc(Cl)s3)nc3ccccc23)c(=O)n(-c2ccccc2)n1C`, the B-score entry is “inactive”.

For the molecule `CCOc1ccccc1N1CCN(C(=S)Nc2ccc(S(N)(=O)=O)cc2)CC1`, the B-score result was “inactive”.

In the case of `COc1ccc(C2CC(c3cccs3)=NN2C(=O)CSc2nncs2)cc1OC` (centres undefined), the B-score result is “inactive”.

`CCOC(=O)C1CCCN(S(=O)(=O)c2ccc(-n3cnnn3)c(C)c2)C1` (centres undefined): the B-score result is “inactive”.

Consider `Cc1c(CCC(=O)O)c(=O)oc2c(C)c(OCc3ccccc3Cl)ccc12`, for which the B-score entry was “inactive”.

Consider `O=C(COC(=O)c1cc2c(s1)CCCC2)NCc1ccccc1Cl`, for which the B-score entry is “inactive”.

In the case of `COC(=O)C1=C(Nc2ccc(OC)cc2)C=C(C)C(C(=O)OC)C1c1ccc(C)cc1` (centres undefined), the B-score entry is “inactive”.

For `O=c1cc(Cl)c2ccccc2n1-c1ccccc1`, the B-score result was “inactive”.

`O=C(c1cc(-c2ccc(O)cc2)on1)N1CCCc2ccccc21`: the B-score result was “inactive”.

On to `COc1ccc(C(=O)N(Cc2ccc(N(C)C)cc2)C2CCS(=O)(=O)C2)cc1` (centres undefined), for which the B-score entry was “inactive”.

For `CS(=O)(=O)N(CC(=O)Nc1ccc(Cl)c(Cl)c1)C1CCCCC1`, the B-score is -7.01 (active).

On to `O=C(c1cccc(S(=O)(=O)N2CCCC2)c1)N(Cc1ccco1)C1CCS(=O)(=O)C1` (centres undefined), for which the B-score entry is “inactive”.

For `Cc1cc(C)n(-c2ccc(NC(=O)C3CCCCN3C(=O)c3cccs3)cc2)n1` (centres undefined), the B-score result is “inactive”.

For `CN(C)c1ccc(NC(=O)c2ccncc2)c2ccccc12`, the B-score result was “inactive”.

`COc1ccc2occ(C(=O)c3ccc(N=C(C)N(C)C)cc3)c2c1`: the B-score result is “inactive”.

As to `COC(=O)c1ccc(C(NC(=O)OCc2ccccc2)/C(F)=C/[C@@H](C)C(=O)O)cc1` (some centres undefined), the B-score result is “inactive”.

With `CCC1Nc2ncnc(N3CCN(c4ccccc4)CC3)c2N(Cc2ccc(Cl)cc2)C1=O` (centres undefined), the B-score entry is “inactive”.

Turning to `COc1ccc(N2CCN(C(=O)CNC(=O)c3ccc(Br)o3)CC2)cc1`, the B-score result is “inactive”.

On to `O=C(Cn1nc([N+](=O)[O-])nc1Br)NC1CCCCC1`, for which the B-score entry was “inactive”.

Regarding `O=C(COC(=O)c1ccccc1SCC(=O)NC1CCCCC1)NC1CCCCC1`, the B-score result was “inactive”.

Turning to `C/C=N/NC(=O)CCCC(=O)N/N=C/C`, the B-score result was “inactive”.

`COc1ccc(NC(=O)CN(C)C(=O)CC2CCCCC2)cc1`: the B-score result is “inactive”.

With `Cc1ccc(CN(N=Nc2nonc2N)c2nonc2N)c(C)c1`, the B-score is -10.2 (active).

As for `CCOc1ccc(N(C)Cc2cc(=O)oc3ccc(OC)cc23)cc1`, the B-score entry was “inactive”.

`C[C@@H]1O[C@@H](OC[C@H]2O[C@@H](Oc3c(-c4ccc(O)cc4)oc4cc(O)cc(O)c4c3=O)[C@H](O)[C@@H](O)[C@@H]2O)[C@H](O)[C@H](O)[C@H]1O`: the B-score result is “inactive”.

As for `COc1ccc(-c2nc3c(s2)CCc2onc(-c4ccc(OC)cc4)c2-3)cc1`, the B-score entry was “inactive”.

As to `CCCn1c(SCC(=O)Nc2ccc(C)c(S(=O)(=O)N3CCOCC3)c2)n[nH]c1=O`, the B-score entry was “inactive”.

With `CS(=O)(=O)n1nc(-c2ccccc2)nc1NCc1ccco1`, the B-score entry is “inactive”.

Consider `COc1ccc(NC(=O)C(=O)NCC(=O)Nc2cccc(C(F)(F)F)c2)cc1`, for which the B-score result was “inactive”.

On to `O=C(CNC(=O)c1ccc(F)cc1)c1ccccc1`, for which the B-score result is “inactive”.

Regarding `O=C(Nc1ccc(Br)cc1)c1cccc(NC(=O)C2C3CC4OC(=O)C2C4C3)c1` (centres undefined), the B-score entry is “inactive”.
